# PMP22 txn prim – modulators of PMP22 gene transcription in S16 Schwann cells | AID 1508649 | hit rate 2% among 43,000 | S16 Pmp22-F2sN Schwann cells, FLuc/NLuc coincidence luminescence, 24 h | Potency, µM (titrated, usually from 57.5 µM), for inactives: at the highest dose activity change, negative = inhibition, hits mostly inhibitors; active = clear falling dose curves in both reporters; inconclusive = both reporters move, but less clearly or upward; inactive = either reporter flat; the % is the NLuc reporter signal; also: % is scaled to controls: 0 for no effect and ±100 for the full control effect
#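 qHTS, 1536-well. Cells seeded, compounds added by pin tool, 24 h 37C. Nano-Glo reagent 1 (lysis/FLuc), 10 min RT, read; Stop&Glo, 10 min RT, read NLuc.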
# HTT-AS act – HTT-AS promoter activation. hit rate 0.24% among 48,000. Potency, µM (series often up to 57.5 µM), for the others: top-dose activity change, positive = activation, most hits filed as activators. HEK293 HTT-AS promoter firefly luciferase reporter, 24 h; response scale: percent change from vehicle, -100% = no light. AID 1508624; also: nearly all actives have a fitted effect of over 55% in size
#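 HEK293 Fluc reporter, 2,500 cells/well, 24 h pre-culture; cpds up to 57.5 uM final, 24 h 37 degrees C; Dual-Glo, 10 min RT; normalized vehicle = 0%, zero RLU = -100%.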
# SKOV3 invasion – ovarian cancer metastasis inhibition, 3D TME model; SKOV3ip1-GFP adhesion/invasion on 3D omental model, fluorescence; AID 1963576; Potency, µM (doses to about 45.8 µM), without a hit: at the highest dose activity change, negative = inhibition, most hits filed as inhibitors; hit rate 0.1% among 46,000;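 also: plate controls were DMSO wells for no effect and tomatine positive control wells for full effect; nearly all actives have a fitted effect of over 65% in size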
#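 A 3D layer of primary human omental fibroblasts, mesothelial cells, fibronectin and collagen I, grown 48 hr, received SKOV3ip1-GFP cells in serum-free medium plus compounds at 0.36-46 umol/L. After 2 hr RT and 16 hr 37 C, fixed adherent GFP cells were counted; normalized to DMSO and tomatine.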
# S16 F2sN tox – cytotoxicity in S16 Pmp22-F2sN Schwann cells; S16 Pmp22-F2sN Schwann cells viability, CellTiter-Glo, 24 h; Potency, µM (top dose mostly 57.5 µM), inactives show top-dose activity change, negative = cytotoxicity, actives largely listed as cytotoxic; hit rate 0.48% among 43,000; also: % is scaled to controls: 0 for no effect and ±100 for the full control effect; nearly all actives have a fitted effect of over 65% in size
#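 Viability was measured by CellTiter-Glo luminescence (15 min, room temperature). This followed 24 h at 37 °C of compound exposure (23 nL pin transfer) in S16 Pmp22-F2sN Schwann cells, 500-1,000 per well.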
# pS6 MEF inh – reduces mTORC1 signaling in Tsc2 and p53 null MEF cells | Tsc2-/- p53-/- MEF, phospho-rpS6 immunofluorescence/PI, 24 h | Potency, µM (highest dose often 38.3 µM), without a hit: at the highest dose activity change, negative = inhibition, most hits filed as inhibitors | hit rate 0.78% among 44,000;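 also: plate controls were DMSO for no effect and rapamycin for full effect; nearly all actives have a fitted effect of over 50% in size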
#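 Readout is phospho-S6 Alexa 488 signal normalized to PI per well, reported as % active cells with thresholds set from rapamycin (7.5 nM) and DMSO controls. Cells: Tsc2-/-, p53-/- MEFs, 24 hrs compound at 37 C; PI cell number serves as viability.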
# HTT promoter inh – inhibits huntingtin promoter activity. AID 1508623. Potency, µM (doses to about 57.5 µM), without a hit: top-dose activity change, negative = inhibition, hits mostly inhibitors. HEK293 HTT promoter firefly luciferase reporter, 24 h. hit rate 0.93% among 48,000; also: nearly all actives have a fitted effect of over 50% in size
#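 Luminescence was read after Dual-Glo reagent and a 10 min room-temperature incubation. Values were normalized to vehicle (0% activity) and zero RLU (-100% activity). Reporter HEK293 cells had been exposed to compounds (up to 57.5 uM final) for 24 h.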
# Starred values were filed as active, the others as inactive; i = inactive; ? = inconclusive; / = not tested or not shown; ! = not active in a repeat. Only some compounds are listed: those with a hit (about 3.6% of all), similar ones and a draw of the others. Unless noted, calls follow the shape of the dose curve; as a rule, active = well fitted curve in the direction sought with a large enough effect; inconclusive = small, poorly fitted or top-dose-only effect, or another doubt; inactive = no such curve, though single readings can be large; an effect the other way counts as inactive or inconclusive. Potency is read from the fitted curve at half-maximal effect.
SMILES,PMP22 txn prim,HTT-AS act,SKOV3 invasion,S16 F2sN tox,pS6 MEF inh,HTT promoter inh
O=C(NCCc1ccccc1)C(=O)NCC(c1cccnc1)N1CCN(c2ccc(F)cc2)CC1 (centres undefined),?,-48.6%,-2.5%,?,?,14.1µM*
COc1ccc(C)cc1NC(=O)Nc1cccc(-c2noc(C)n2)c1,?,-16.6%,11.6%,11.2%,?,-17.3%
CCc1ccc(S(=O)(=O)c2nnn3c2nc(N(C)Cc2ccccc2)c2cc(Cl)ccc23)cc1,2.4%,16.3%,9.4%,10.3%,-5.3%,-9.8%
CN(C)c1ccc(CNC(=O)C2CCCN(S(=O)(=O)c3ccc4c(c3)oc(=O)n4C)C2)cc1 (centres undefined),-41.2%,-11.5%,28.9%,4.2%,0.5%,-9.9%
COc1cccc(-n2c(=O)c3sc4ccccc4c3n(CC(=O)Nc3cccc(Cl)c3)c2=O)c1,1.3%,-17.0%,-3.0%,22.2%,-1.1%,-21.4%
Cc1ccc(CNC(=O)Cn2c(=O)n(Cc3ccc(F)cc3)c(=O)c3sc4ccccc4c32)cc1,-32.3%,-1.1%,i,1.5%,-20.5%,-12.3%
COC(=O)c1ccc(NC(C)=O)cc1OC,/,-5.2%,/,/,/,-2.2%
COc1ccc(CNc2oc(-c3ccc(COc4ccccc4C)o3)nc2C#N)cc1,?,-63.5%,-21.7%,-12.2%,-0.3%,20µM*
COC(=O)c1c(C)oc2ccc(N(C(=O)c3ccncc3)S(=O)(=O)c3cc(C)c(C)cc3C)cc12,?,-59.8%,i,?,?,12.6µM*
N#Cc1c(NC(=O)c2cccc3ccccc23)sc2c1CCCC2,/,-31.9%,59.3%,/,/,-29.7%
Cc1ccc(C)c(NC(=O)NCc2ccc3c(c2)CCN3C(=O)c2ccccc2)c1,11.0%,-27.1%,2.8%,-12.7%,3.3%,?
CCc1ccc(NC(=O)c2ccc(F)c(S(=O)(=O)N3CCC(C)CC3)c2)cc1,-17.8%,-35.9%,-9.0%,0.2%,0.0%,4.47µM*
Cc1cccc(NC(=O)Cn2cc(C(=O)C3CCCCC3)c3ccccc32)c1C,10µM*,-58.4%,-0.4%,?,-12.4%,?
Cc1cc(Cl)ccc1NC(=O)CN1C(=O)C(=O)c2ccccc21,?,-11.6%,-7.4%,?,10.4µM*,-10.5%
Cc1ccccc1-c1noc(-c2ccc(N3CCN(c4ccccc4)CC3)c([N+](=O)[O-])c2)n1,-4.6%,-7.2%,-2.4%,12.0%,-0.2%,-3.0%
Cc1ccc2nc(-c3ccc(C)c(NC(=O)CSc4ccc(Cl)cc4)c3)oc2c1,-13.4%,6.31µM*,1.0%,7.9%,-2.1%,14.6%
O=C(NCCCNc1nc(Nc2cccc(NC(=O)N3CCCC3)c2)ncc1I)c1cccs1,/,-45.7%,-0.7%,/,/,?
Cc1ccc(-n2ncc3c(N4CCCCCC4)ncnc32)cc1Cl,-0.8%,-79.6%,1.3%,10.7%,0.5%,0.355µM*
Nc1ccc(C(=O)c2cc3c(ccc4ccccc43)[nH]2)cc1,/,-25.7%,-10.1%,/,/,-17.2%
Cc1ccc(-n2nc(C(=O)N3CCN(c4cccc(C(F)(F)F)c4)CC3)c(=O)n(C)c2=O)cc1,?,-32.4%,-0.9%,-24.3%,-6.4%,31.6µM*
CS(=O)(=O)N1CCc2cc(C(=O)NCCc3ccccc3)ccc21,-8.3%,3.16µM*,i,0.7%,3.0%,47.4%
CCCN(c1ccccc1CC)S(=O)(=O)c1ccc2c(c1)CC(C)N2C(=O)C1CC1 (centres undefined),?,-58.0%,-5.0%,-23.3%,-17.8%,22.4µM*
COc1cc(OC)cc(-c2nc(-c3cccc(C)c3)no2)c1,10.8%,11.2µM*,8.8%,5.6%,-3.0%,60.8%
CC(=O)Nc1ccc(NC(=O)c2nc(S(=O)(=O)Cc3ccc(F)cc3)ncc2Cl)cc1,1.89µM*,-94.2%,3.16µM*,3.55µM*,5.21µM*,?
CCc1ccc(-n2c(=O)c3sc4ccccc4c3n(CC(=O)NCc3ccccc3)c2=O)cc1,?,-7.4%,22.5%,4.4%,-3.8%,2.1%
SMILES,PMP22 txn prim,HTT-AS act,SKOV3 invasion,S16 F2sN tox,pS6 MEF inh,HTT promoter inh
COc1cc2cc(CNc3ccc(C)cc3)c(=O)n(CC(=O)Nc3ccc(F)cc3F)c2cc1OC,-48.8%,?,-23.2%,-1.5%,5.21µM*,34.2%
CC(C)c1nnc(NC(=O)c2nc(S(=O)(=O)Cc3ccccc3)ncc2Cl)s1,?,-94.3%,?,?,?,?
C[C@H]1O[C@H](O[C@H]2[C@H](O)[C@@H](O)[C@@H](O[C@H]3[C@H](O)[C@@H](O)C(O)O[C@H]3CO)O[C@H]2CO)[C@H](O)[C@@H](O)[C@H]1N[C@H]1C=C(CO)[C@@H](O)[C@H](O)[C@@H]1O (some centres undefined),/,0.1%,-10.3%,/,/,10.4%
CS(=O)(=O)c1ccc(C(=O)Nc2ccc(Cl)c(-c3ccccn3)c2)c(Cl)c1,/,-4.2%,-5.4%,/,/,16.9%
COc1ccc(CNS(=O)(=O)c2ccc(-c3cc(C(F)(F)F)on3)s2)cc1OC,20µM*,-63.7%,-1.9%,?,-10.4%,?
CCN1C(=O)c2ccccc2S(=O)c2ccc(C(=O)N3CCN(c4ccc(F)cc4)CC3)cc21 (centres undefined),?,-29.6%,i,23.6%,0.2%,-18.9%
Cc1cc(F)ccc1S(=O)(=O)NCC(c1ccco1)S(=O)(=O)c1cccs1 (centres undefined),?,-4.8%,?,15.8µM*,0.7%,-16.5%
NC(=O)c1ncn([C@@H]2O[C@H](CO)[C@@H](O)[C@@H]2O)c1N,/,1.2%,-15.4%,/,/,12.8%
CCc1ccc(NC(=O)c2ccc(F)c(S(=O)(=O)N3CCc4ccccc4C3)c2)cc1,-21.4%,-19.7%,9.8%,-20.6%,-4.2%,25.1µM*
Cc1ccn(-c2ccc(-c3ncco3)cc2)c(=O)c1-c1ccc2nc(N)ncc2c1,/,-21.7%,-17.7%,/,/,-15.2%
COc1cccc(Nc2sc(C(=O)c3ccc(F)cc3)c(N)c2C(=O)NCc2ccc(Cl)cc2)c1,-42.0%,-15.5%,3.9%,0.8%,-5.6%,?
COCCn1c(CNC(=O)c2cc([N+](=O)[O-])ccc2Cl)nc2cccnc21,-18.0%,-10.0%,14.6%,11.3%,1.0%,2.0%
Cc1cc(C(C)Nc2ccccc2)c2nc(N3CCOCC3)cc(=O)n2c1 (centres undefined),/,-26.6%,-11.6%,/,/,-17.0%
Cc1ccc(Cl)cc1N1CCN(C(=O)c2cnn(-c3ccc(Cl)cc3)c2C2CCNCC2)CC1,?,-20.7%,?,?,?,-23.1%
Cc1ccc(O)c(-c2n[nH]c3c2C(c2ccccc2F)N(Cc2ccco2)C3=O)c1 (centres undefined),?,-39.4%,12.6µM*,?,-3.3%,?
